Source: PubChem (National Center for Advancing Translational Sciences (NCATS))
Compounds with a hit are over-represented: about 1.2% of the library has one in this group of screens.
PI5P4K alpha inh: blocks human PI5P4K alpha kinase activity; P48426; PI5P4Kalpha enzyme, ADP-Glo luminescence, 60 min; active compounds read low; max response, %; 330,000 compounds, 1.2% hits; active = max response of -50% or lower; inconclusive = between -30% and -50%; inactive = -30% or higher; note: value at the top dose of about 77 µM
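Luminescence from ADP-Glo served as readout of PI5P4Kalpha activity in a qHTS format. Reaction: enzyme, substrate, compound, ATP at 5 microM final, 60 min at RT.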
RGS12 GoLoco inh: inhibitors of human Gai1-RGS12 GoLoco interaction (red fluorophore); Potency, µM (titrated, usually from 61.6 µM), for the others: at the top dose activity, negative = inhibition, hits mostly inhibitors; Gai1:RGS12 GoLoco peptide FP, rhodamine, 10 min; 230,000 compounds, 0.44% hits; AID 880; P63096; active = well fitted inhibition curve with a large enough effect, not every such curve was filed as active; inactive = no such curve, though single readings can be large or run the other way; note: potency is the fitted concentration of half-maximal effect; nearly all actives have a fitted effect of over 30% in size
PGK inhibitor: T. brucei PGK inhibition; 380,000 compounds, 0.043% hits; Potency, µM (doses to about 57.5 µM), for inactives: at the highest dose activity change, negative = inhibition, most hits filed as inhibitors; AID 602233; PGK/GAPDH coupled, Kinase-Glo luminescence, 60 min; note: potency is the fitted concentration of half-maximal effect; nearly all actives have a fitted effect of over 60% in size
Target sequence (P07378 whole entry, looked up): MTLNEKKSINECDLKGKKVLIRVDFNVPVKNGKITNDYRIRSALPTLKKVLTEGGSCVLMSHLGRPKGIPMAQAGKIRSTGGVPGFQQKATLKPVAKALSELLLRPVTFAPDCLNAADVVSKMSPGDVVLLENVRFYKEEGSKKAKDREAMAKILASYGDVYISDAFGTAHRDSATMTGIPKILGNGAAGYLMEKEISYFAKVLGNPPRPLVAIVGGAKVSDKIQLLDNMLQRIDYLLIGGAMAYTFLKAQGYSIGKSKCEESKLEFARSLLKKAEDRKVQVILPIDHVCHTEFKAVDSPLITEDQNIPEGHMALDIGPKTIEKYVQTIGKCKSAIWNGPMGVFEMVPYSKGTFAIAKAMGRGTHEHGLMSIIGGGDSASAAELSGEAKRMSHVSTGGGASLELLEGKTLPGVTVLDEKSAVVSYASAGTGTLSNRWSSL
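Luminescent ATP detection (Kinase-Glo Plus) follows a 60-minute room-temperature incubation, with wells lacking PGK as controls. Buffer: 100 mM TEA (pH 7.6), 5 mM MgCl2, 0.01% Tween-20. Coupling enzyme GAPDH (100 nM final) supplies unstable 1,3-BPG in-well.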
PI4K2A block: blocks human PI4K2A kinase activity. Q9BTU6. purified PI4K2A, ADP-Glo luminescence, 1 h; active compounds read low. activity change, negative = inhibition, % at 76.9 µM. 420,000 compounds, 0.13% hits; in the data active = activity change below about -50%; inconclusive = mostly about -30% to -49%;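 note: -100% = wells without enzyme as full effect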
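In this quantitative HTS, ADP production by PI4K2A was quantified luminescently after 1 h at ambient temperature; 100 microM adenosine served as plate-quality control.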
Pin1 inh: human Pin1 inhibition | 390,000 compounds, 0.009% hits | Potency, µM (series often up to 115 µM), for the others: at the highest dose activity, negative = inhibition, usual class: inhibitors | Q13526 | Pin1 FP peptide displacement, HiFluor488, 10 min; active = well fitted inhibition curve with a large enough effect in the polarisation, with a control signal flat, not every such curve was filed as active; inconclusive = small, poorly fitted or top-dose-only effect, or effect the other way, or a change in a side signal; inactive = no such curve, though single readings can be large or run the other way; the % refers to the polarisation; note: potency is the fitted concentration of half-maximal effect
GCN5L2 inh: blocks human GCN5L2 histone acetyltransferase. 390,000 compounds, 0.21% hits. Q92830. AID 504327. GCN5L2 HAT assay, ThioGlo1 CoA-SH fluorescence. Potency, µM (doses to about 58.9 µM), for inactives: top-dose activity change, negative = inhibition, actives largely listed as inhibitors; note: potency is the fitted concentration of half-maximal effect
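Free CoA generated was detected with ThioGlo1 (50uM) fluorescence at Ex340nm/Em540nm, read immediately and after 20 min at room temperature. Enzyme, 20 nM in HEPES pH 7.5 buffer, saw compounds 15 min before adding 75uM H3(1-25) peptide and 70uM acetyl-CoA.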
ADP-Glo counter: counter-screen for PI5P4K inhibitors: ADP-Glo detection interference, no enzyme | shares compounds with PI5P4K alpha inh | ADP-Glo detection counter-screen, luciferase luminescence, no enzyme | Potency, µM (top dose mostly 76.9 µM), for the others: top-dose activity change, negative = inhibition, hits mostly inhibitors | 1,100 tested, under 10 active | AID 743285
* = called active by the depositor; i = inactive; ? = inconclusive; nt = no result shown. Unless noted, calls come from the whole dose curve; as a rule, active = well fitted curve in the direction sought with a large enough effect; inconclusive = small, poorly fitted or top-dose-only effect, or another doubt; inactive = no such curve, though single readings can be large; an effect the other way counts as inactive or inconclusive. Unless noted, % is set by controls: 0 for no effect and ±100 for the full control effect.

SMILES	PI5P4K alpha inh	RGS12 GoLoco inh	PGK inhibitor	PI4K2A block	Pin1 inh	GCN5L2 inh	ADP-Glo counter
Cc1ccc(Cn2cnc3c(cnn3-c3ccc(F)cc3)c2=O)cc1	-1	3%	10%	6	2%	-2%	nt
CCOC(=O)c1cnc2cc(C)ccn2c1=O	-20	-4%	-4%	1	9%	-3%	-3%
CN1CCN(c2ncnc3c2ncn3[C@H]2CN(Cc3ccncc3)C[C@@H](CO)O2)CC1	-3	nt	nt	0	nt	nt	nt
CC(=O)N1Cc2ccccc2CC1C(=O)OCC(=O)c1c(N)n(C)c(=O)n(C)c1=O (stereo unspecified)	0	nt	-6%	-5	0%	-4%	nt
CCOC(=O)C1=C(N)N(c2ccccc2)C(=O)C1	-58*	-3%	-9%	-7	-1%	93%	-5%
CCc1cccc(C)c1NC(=O)C(CC)Sc1nncn2c1cc1occc12 (stereo unspecified)	nt	nt	-3%	-2	3%	0%	nt
COc1ccc(OC)c(NC(=O)CSc2ccc(-c3ccco3)nn2)c1	-51*	nt	9%	-19	?	-9%	-10%
Cc1ccc(/C=C2/C(=N)N3N=C(CC(=O)N4CCCC4)SC3=NC2=O)o1	-5	nt	i	2	3%	?	nt
COc1ccc(-c2nnc(C)c3nocc23)cc1	-66*	nt	nt	?	?	-5%	-10%
Cc1ccc(S(=O)(=O)/N=C2/C=C(Sc3ncn[nH]3)C(=O)c3ccccc32)c(C)c1	nt	-27%	nt	nt	nt	?	nt
CCOC(=O)[C@]12CCCC=C1N(Cc1ccccc1)C(=O)[C@H](CC(=O)NCCCOC)C2	-57*	nt	nt	0	nt	nt	-1%
O=C(C1CCCCC1C(=O)N1CCCCC1)N1CCCCC1 (stereo unspecified)	1	nt	1%	7	-8%	nt	nt
O=C(Oc1ccc(N(Cc2cccs2)C2=NS(=O)(=O)c3ccccc32)cc1)c1ccco1	1	8%	-2%	0	-3%	-15%	nt
Cc1ccc(-c2csc(NC(=O)c3ccc(Br)cc3)c2C(=O)O)cc1	-77*	nt	-8%	-4	-13%	0%	0%
COc1cc(OC)cc(C(=O)Nc2ccc(Nc3ccccc3)cc2)c1	-8	nt	-13%	-5	8%	1%	nt
Cc1cccc(N2CCN(C(=O)CSCc3ccc(F)cc3)CC2)c1C	nt	nt	0%	-9	-2%	-2%	nt
O=C1CCC(C(=O)O)N1 (stereo unspecified)	-1	nt	-1%	1	4%	-11%	nt
O=C(c1ccc(Br)cc1)c1cc2ccc(O)cc2oc1=O	-63*	nt	-11%	0	-6%	-9%	-5%
CCN(CC(=O)Nc1c(F)cccc1F)C(=O)c1cccc(-n2cccc2)c1	-68*	nt	?	-11	-4%	-27%	-2%
COCCNC(=O)C(c1ccc(O)cc1)N(Cc1ccco1)C(=O)CCC(=O)Nc1ccccn1 (stereo unspecified)	-9	nt	0%	-2	0%	-1%	nt
CCN1C[C@@H]2[C@@H]3C(=O)N(Cc4ccccc4)C(=O)[C@@H]3[C@](Cc3ccccc3)(C1=O)N2C(=O)c1ccc(Cl)cc1	1	nt	-2%	-3	6%	nt	nt
CC/C(C)=C1/NC(=O)NC1=O	-4	nt	-9%	-5	4%	nt	nt
C/C=C\C=C/C(=O)Nc1cccc(C2=NOC3(C2)C[C@@H](C(N)=O)N(C(=O)CCCCC)C3)c1 (stereo partly specified)	-67*	-17%	-9%	-7	2%	-13%	nt
O=C(COC(=O)C1CCCCC1)Nc1ccccc1OC(F)F	-68*	7%	-2%	2	-1%	-4%	-5%
O=C(NCc1ccco1)C(=O)NCC1OCCN1S(=O)(=O)c1cc(F)ccc1F (stereo unspecified)	-21	14%	i	2	-10%	-17%	nt
CCOC(=O)C1CCCN(c2ccc(NC(=O)c3snc4c(=O)[nH]cnc34)cc2)C1 (stereo unspecified)	-5	45%	-2%	1	7%	-3%	nt
O=C(CCNS(=O)(=O)c1ccc(Cl)cc1)N1CCCCCC1	-6	nt	-1%	1	-1%	-12%	nt
